# Results: publication PMC7819943, “Rice protein-binding microarrays: a tool to detect cis-acting elements near promoter regions in rice”
# In all, about 68,000 sequences were measured (“fluorescence intensity (a.u.)”: median about 9,100, highest 2% from about 16,000 on). For the sample, the highest values were picked, then their nearest neighbours and some sequences at random.
# Biological target: OsWRKY34 (Oryza sativa, UniProt Q0JBA9 1-250)
# Test: protein-binding microarray (RPBM); PBS, 2% BSA, 51.3 ng/ul salmon testes DNA, 50 uM zinc acetate, 200 nM TF, 25 C, 1 h; high values mean tight binding
# Details: protein: recombinant; tags: N-terminal polyhistidine and DsRed monomer fusion (pET32a); label: CyDye5-dUTP incorporated in the synthesized complementary strand; 3' TTTTT single-stranded linker to array surface; dsDNA, one strand shown
# Procedure, shortened: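 In PBS with 2% BSA, salmon testes DNA and 50 µM zinc acetate, 200 nM protein was incubated on a custom Agilent array at 25 °C for 1 h and then washed off. The array had been made double-stranded by primer extension with Cy5-dUTP and blocked with 2% BSA. The proteins were transcription factors fused N-terminally to polyhistidine and DsRed, expressed in E. coli BL21-CodonPlus and purified on Ni–NTA. The binding signal is per-feature fluorescence intensity (arbitrary units) from an Axon 4000B scanner.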
# OsWRKY34, sequence (Q0JBA9 entry or part of it): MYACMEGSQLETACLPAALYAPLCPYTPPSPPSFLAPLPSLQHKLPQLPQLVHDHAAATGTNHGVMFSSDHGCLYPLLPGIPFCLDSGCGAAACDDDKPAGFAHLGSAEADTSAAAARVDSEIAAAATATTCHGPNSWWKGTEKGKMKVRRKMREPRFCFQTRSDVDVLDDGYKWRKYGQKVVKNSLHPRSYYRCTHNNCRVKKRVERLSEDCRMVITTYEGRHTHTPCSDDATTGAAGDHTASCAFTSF
row,Sequence,binding signal
1,GACGCCGTTAACTTTTTCTCACATGTTTAACCATTCGTCTCGGAGTCACCTAGTGCAG,12700 fluorescence intensity (a.u.)
2,CCGCTGTCGTCGTCTCGTCTCTGTGTGTGTGTCTCCATCACGGAGTCACCTAGTGCAG,8280 fluorescence intensity (a.u.)
3,GAACGTCTGGACGTTGGAACACTCCATGTTTTTGTCTGATCGGAGTCACCTAGTGCAG,8740 fluorescence intensity (a.u.)
4,GTCTACATGAACCATTCCAAATGACTTTTATAGGATTTCACGGAGTCACCTAGTGCAG,8340 fluorescence intensity (a.u.)
5,GACACTAGGACAGTACGTAGCTACCTCTCCACTGCTCTGCCGGAGTCACCTAGTGCAG,8730 fluorescence intensity (a.u.)
6,ATCACACGCTGCACCTCTCCCGCGCCCACCAGTCCACTCACGGAGTCACCTAGTGCAG,18500 fluorescence intensity (a.u.)
7,CTTTTTATTACCGGTGTTTCGCTTTGGACCACCCTTCAACCGGAGTCACCTAGTGCAG,9170 fluorescence intensity (a.u.)
8,GTCTCTCTCACCGTCTCCGTGCTCCTCCGCCGCCCAAGGGCGGAGTCACCTAGTGCAG,12900 fluorescence intensity (a.u.)
9,ATTTTTTTGGGCGCGGGTTGGAGCCGGTTTGACTAAAAGGCGGAGTCACCTAGTGCAG,8310 fluorescence intensity (a.u.)
10,AACTTTACTTTTTCTCATAGTGTTGATTAGATATATGTTTCGGAGTCACCTAGTGCAG,10600 fluorescence intensity (a.u.)
11,ATCTCCCATGTGTGCATGCATCTTTTTTTGTTGTTTGCTGCGGAGTCACCTAGTGCAG,11200 fluorescence intensity (a.u.)
12,GTCGGTGGAGCGGCCCTTTTTATTTCTGTGGGAGGAGGGTCGGAGTCACCTAGTGCAG,9300 fluorescence intensity (a.u.)
13,CCGTGGTTGGGGTGGTGGGCCGGGGTGTTACGTTAATGGGCGGAGTCACCTAGTGCAG,16500 fluorescence intensity (a.u.)
14,CTCCATCGCTTCGCTCTTCGCCGGATCTAGCACCGACGGTCGGAGTCACCTAGTGCAG,9000 fluorescence intensity (a.u.)
15,GGAAAAAGAACAATCTGCGACCAACCTCTTTTTTCTATCCCGGAGTCACCTAGTGCAG,8980 fluorescence intensity (a.u.)
16,AGACCGTTGACTTGACTAGTCCACTCCTCTTTCACACGTACGGAGTCACCTAGTGCAG,12100 fluorescence intensity (a.u.)
17,TTTGTTTTTTAATAGATGACGCTGTTGACTTTTTCTCACGCGGAGTCACCTAGTGCAG,14200 fluorescence intensity (a.u.)
18,TGTCCTTATCATCTTTGATCAAGTTTTTCTCTTTTCCTATCGGAGTCACCTAGTGCAG,9480 fluorescence intensity (a.u.)
19,TGAGTTTTTGTTTGTATTGTTTGACTACTCGTCTTATTCACGGAGTCACCTAGTGCAG,10400 fluorescence intensity (a.u.)
20,AAACCATTTTTTTTATCTATTATCCTTTGACTGTTTAATTCGGAGTCACCTAGTGCAG,10500 fluorescence intensity (a.u.)
21,GGTTGTAATCTATAGGGGTCCTTGTATAGAAATATCGTTTCGGAGTCACCTAGTGCAG,8880 fluorescence intensity (a.u.)

row,Sequence,binding signal
1,GTTTATAAACTTAGTCAAACTTGAAACAGTTTGACTTTGACGGAGTCACCTAGTGCAG,12400 fluorescence intensity (a.u.)
2,TTCCTTTTTCATCTTCTTTTCACATTTTTTCTTTATTTTTCGGAGTCACCTAGTGCAG,12400 fluorescence intensity (a.u.)
3,TCCTCTACTGGTTCTACGTCTTCTCATAATCAACCCAAATCGGAGTCACCTAGTGCAG,11700 fluorescence intensity (a.u.)
4,CATTATTAAAATATATATGTGTTACATTCGGTATTATATTCGGAGTCACCTAGTGCAG,8650 fluorescence intensity (a.u.)
5,TTTGCACACGGGTGACTCGTCTCTTTGTACTCACTCTCTCCGGAGTCACCTAGTGCAG,9840 fluorescence intensity (a.u.)
6,TTTCTGAGAGGCATAGTTCATGTTTCCCCATATATACTTCCGGAGTCACCTAGTGCAG,8830 fluorescence intensity (a.u.)
7,TTTGGTTCACGCGGCGCGGGCGGGGAGTGGGAGGGGCATGCGGAGTCACCTAGTGCAG,24100 fluorescence intensity (a.u.)
8,CTTGCTGTTACGCACCACATTGATTTACTTTCTTTTTCTTCGGAGTCACCTAGTGCAG,11600 fluorescence intensity (a.u.)
9,TTTTCAGCGTGTGCATCACATGGTCCGTATCTTTAATACTCGGAGTCACCTAGTGCAG,8520 fluorescence intensity (a.u.)
10,GCTTTCTGTGGTGCATTCTATATTTTTTATATATTATTATCGGAGTCACCTAGTGCAG,16400 fluorescence intensity (a.u.)
11,AATGTATGATGCCGTTGACTTTTCGACTAACGTTTGACCACGGAGTCACCTAGTGCAG,29200 fluorescence intensity (a.u.)
12,GTTGTCGGTGTGTGGGTGGTGATATATTTTTTTAACTGGTCGGAGTCACCTAGTGCAG,9020 fluorescence intensity (a.u.)
13,AAACTGGGCCATATCGGTTGGTTTTTGCTCTCTACGTCTCCGGAGTCACCTAGTGCAG,9280 fluorescence intensity (a.u.)
14,GCATCACTATTCACTCCATGTTCTCTCTTCCTACTCTCCACGGAGTCACCTAGTGCAG,8250 fluorescence intensity (a.u.)
15,CGGTGAGGGGTGGACTGGGAGTGCGTGGGTGGGTGTGATGCGGAGTCACCTAGTGCAG,13400 fluorescence intensity (a.u.)
16,AAACAGTTTGACTTTGACTAAAGTTAAAACGTCTTATAACCGGAGTCACCTAGTGCAG,10900 fluorescence intensity (a.u.)
17,TCAGTCATCGTAAATTATTGTGATTTTTTAGGGAGGGGTGCGGAGTCACCTAGTGCAG,9130 fluorescence intensity (a.u.)
18,CGGTAGGGCGAGCACGGGTGGGGTTGGTGGTGATTTTTTTCGGAGTCACCTAGTGCAG,20800 fluorescence intensity (a.u.)
19,TCATTGCTCTCTGTGTTTCTCCGCTATGCCGCCACGTCTTCGGAGTCACCTAGTGCAG,16700 fluorescence intensity (a.u.)
20,TTTATAGATGGGGAAGGGGTGGCAACTAGAGACGCGACGGCGGAGTCACCTAGTGCAG,9070 fluorescence intensity (a.u.)
21,GTCCAGGTTGGTTTTCATGGGTCGAGTGGCATCAGATGGGCGGAGTCACCTAGTGCAG,10100 fluorescence intensity (a.u.)

row,Sequence,binding signal
1,GCTTTTGAGTTGACAGCCACCGTTTTTAACCAACGCGCGACGGAGTCACCTAGTGCAG,8140 fluorescence intensity (a.u.)
2,CCCGCGGCGGCGGGGTGGAGGCGACGGCGGTGGTGGTGGGCGGAGTCACCTAGTGCAG,8590 fluorescence intensity (a.u.)
3,CGCCCACCCACGCATCCATCCATCGATCGCAGCCAAATTCCGGAGTCACCTAGTGCAG,9430 fluorescence intensity (a.u.)
4,AGGTGGTTGGTGAGGTTTGCTTTGCACGATCGAGTGAGGACGGAGTCACCTAGTGCAG,10500 fluorescence intensity (a.u.)
5,CAACGGCGGTGGCGGCGGCGGCGGCGGCGGGGCGGCGTCGCGGAGTCACCTAGTGCAG,8370 fluorescence intensity (a.u.)
6,GCCCGTCTTCGTCCAGTTCCTGATCAGGTATGGTCCTTCTCGGAGTCACCTAGTGCAG,8060 fluorescence intensity (a.u.)
7,ACCTAGATCCACCTCGTTAGTTTATTTTGTGAGAGTGCTCCGGAGTCACCTAGTGCAG,9140 fluorescence intensity (a.u.)
8,GGTCATTCATGTATTTTTCTTGCGTTTTGCAATCCTCTGTCGGAGTCACCTAGTGCAG,11200 fluorescence intensity (a.u.)
9,TCCCTAAATGTTTAACGTCGTTGACTTTTTAAAATATGTTCGGAGTCACCTAGTGCAG,21000 fluorescence intensity (a.u.)
10,TTTGTGTGTGTGTTGTTGGTCGGGTGGGGTCGCCGGCGCCCGGAGTCACCTAGTGCAG,20100 fluorescence intensity (a.u.)
11,GGGTGTTATGAGTTGTGTTTGCTGTAGCTTGTCAGCTGTTCGGAGTCACCTAGTGCAG,10600 fluorescence intensity (a.u.)
12,GAGCTGGGGTGGTGTTTGTTTGTGGGTGTGTTTGTGTGCTCGGAGTCACCTAGTGCAG,15900 fluorescence intensity (a.u.)
13,CAATCCGGACCATATAAGTGTTTTCCTTTTTTAATTCTTTCGGAGTCACCTAGTGCAG,11300 fluorescence intensity (a.u.)
14,TCATGATGAATCGGGGTGGTGGAGGTTTGCTTGTTATGGTCGGAGTCACCTAGTGCAG,11000 fluorescence intensity (a.u.)
15,GATCACATGGGCCACACTTTTTTTTAATTATTTTTTGTGTCGGAGTCACCTAGTGCAG,8040 fluorescence intensity (a.u.)
16,CTCTCGTGGTGTGGTGTGGACAAGAAAGGAAGGAAAGATGCGGAGTCACCTAGTGCAG,8700 fluorescence intensity (a.u.)
17,ATTGGGCTGGAATGAGATTCACGGGAGGGTAACTGGCGGTCGGAGTCACCTAGTGCAG,12300 fluorescence intensity (a.u.)
18,GTATTGAGGGCTTAATCGTGGTCGTGGGATATTATTTCATCGGAGTCACCTAGTGCAG,8390 fluorescence intensity (a.u.)
19,AGGCGCTCCATAGGCCTCGTCATCTTCACAGTCACACACCCGGAGTCACCTAGTGCAG,11200 fluorescence intensity (a.u.)
20,GAGGGCAAGGGCGGCGGGTCTAACACAACACAATAAGAGTCGGAGTCACCTAGTGCAG,9470 fluorescence intensity (a.u.)
21,TCATTCCGATTTGGTGGGGTTTGAGTTTGATTGATTCTTTCGGAGTCACCTAGTGCAG,19300 fluorescence intensity (a.u.)

row,Sequence,binding signal
1,CACCACACGTCACGCTTCCACCTCCACCTCCACCTCACTGCGGAGTCACCTAGTGCAG,11900 fluorescence intensity (a.u.)
2,GGCTGTTGTTTTTCCTTGTTATTCTTTCAGTAAGATATTTCGGAGTCACCTAGTGCAG,12800 fluorescence intensity (a.u.)
3,CCTCATCCCGTCCAGCGTTCACCCGACGTCGCCCGTCGCACGGAGTCACCTAGTGCAG,10500 fluorescence intensity (a.u.)
4,GTTTTTTAATAGATAACGCCGTTGACTTTTTTTCACATGTCGGAGTCACCTAGTGCAG,21500 fluorescence intensity (a.u.)
5,CAGGCGACCACCTCCAGCTCCGCGCCATCTCCATGTCATCCGGAGTCACCTAGTGCAG,10800 fluorescence intensity (a.u.)
6,CAGTGCGTATTTGCAATATATATATATAGGAAAGTTTCTTCGGAGTCACCTAGTGCAG,9390 fluorescence intensity (a.u.)
7,GATCTCATCCCGTCCCGTCATCTGCTTCCTCTCTCGGAACCGGAGTCACCTAGTGCAG,16900 fluorescence intensity (a.u.)
8,ACGAATGGTCAAACATGTGAGGAAAAGTCAACGGCGTCATCGGAGTCACCTAGTGCAG,13400 fluorescence intensity (a.u.)
9,CAATTATCCTCTGTGCTGTTTGACATTTTCTTGGTTAGTGCGGAGTCACCTAGTGCAG,12000 fluorescence intensity (a.u.)
10,AGACAAACTCTGGTTTCCGTGTCCAACGTTTGACCGTTCGCGGAGTCACCTAGTGCAG,11300 fluorescence intensity (a.u.)
11,TTGGTTGGTTGGTTATACAAAGACGCTACGAGTCCGGGAACGGAGTCACCTAGTGCAG,12400 fluorescence intensity (a.u.)
12,ATCTGTCAGTGCCACATCACCACCACACAACCGCAAAGAACGGAGTCACCTAGTGCAG,9250 fluorescence intensity (a.u.)
13,CTGTATTATGGTGCTTTCACATTTTTTTTCTAGTCTGCCACGGAGTCACCTAGTGCAG,8370 fluorescence intensity (a.u.)
14,GGCAACCACGTAATTCCCTCCCTTTTCAGTTACTCATCAACGGAGTCACCTAGTGCAG,9620 fluorescence intensity (a.u.)
15,ATATTTGATGCCGTTGACTTTTTAAAATATATTTGATCATCGGAGTCACCTAGTGCAG,16400 fluorescence intensity (a.u.)
16,GTGGTCCAATCACCCTTTGACCCTTCGCCTCCGTGGCGCCCGGAGTCACCTAGTGCAG,8500 fluorescence intensity (a.u.)
17,ATTCAACACTTTTAAAATATTTTGATTGCGGTTTCTTTTACGGAGTCACCTAGTGCAG,9530 fluorescence intensity (a.u.)
18,AGGGGTGCTAATTGAGCCTATTTCGGGTGGGGCTCACTGACGGAGTCACCTAGTGCAG,15300 fluorescence intensity (a.u.)
19,ATGCATTTCTTTTAGGATTTGTGATGTATTTTTCGTTTGACGGAGTCACCTAGTGCAG,9640 fluorescence intensity (a.u.)
20,TCTTTTTTTTTTTCATTATTGTTTGAATATTGATTTCACACGGAGTCACCTAGTGCAG,8780 fluorescence intensity (a.u.)
21,TACCGAACCTTTGGCATATTGACCCTTTTGGCCTTTTATACGGAGTCACCTAGTGCAG,12200 fluorescence intensity (a.u.)
